Experimental findings from the supplement of paper PMC6555819 are described below.

One test concerns PXR homodimer (NR concentration 270 nM). Description: PBM binding z-score (relative to random genomic background probes); higher = stronger binding; sequences stand for … in GC…GCGATTGACAGCGTAGAATGAAGG
In a few lines: (§1)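 Binding z-scores were set against random background probes. The data came from custom Agilent 4×180K protein-binding microarrays carrying double-stranded probes with 34-nt variable regions, incubated 1 h with ligand-free nuclear receptor dimers. Partner-specific antibodies detected binding, and scanned fluorescence was regression-normalized.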
In the case of GCGACTGGGGCATCAGCAGGTTACGATAACTTAA, the PBM binding z-score is -0.369.

In the case of GATACAGGGTCAAGACCAGAGTACGCGTATTGAT, the PBM binding z-score worked out at 0.195.

As for TCTTGTAGATCAGCAGGTAAAGAAAGCTGGCCAA, the PBM binding z-score is -0.358.

In turn, GGATCGAGGGCAAGTTGATAGCAGAGTTTGATGG came in with a PBM binding z-score of 0.825.

As to ACTGACAGGTGAGTGAAGGTAACTCAGCTGGACG, the PBM binding z-score was -0.633.

Take CGTCCAGGGTCAGAGAGGTCAGTGAATGCCGAGT: the PBM binding z-score was 9.1.

Turning to TAGCCTAGGTCGTGCGGGCCAGTATAGTGTCGGC, the PBM binding z-score was -0.881.

As for TCTGCTAGGTCAGTAGGTCAGCTAACGAGCTGCC, the PBM binding z-score is -0.386.

Sequence CGAACTATGTCAGAACAGGACAGTGAAGGATGAT showed a PBM binding z-score of 0.0805.

As to TGAATGAGGTTATAAGATCAGCGAACGTTGCAAA, the PBM binding z-score is -0.373.

On to GCTTACGGGTCAAAGATTATAGCATGAATAGAAT, for which the PBM binding z-score was -0.0668.

Consider AGAACGAGGGCAAGCTGAGTTGATAGCAGAGTAG, for which the PBM binding z-score came out at 0.458.

For CGAACGAGGGCATGAGTGGATAGCAAATGCCGAT, the PBM binding z-score was -0.305.

As for CTCGCAAGGTCGTGCTCAGGTGAGTATACCAAAC, the PBM binding z-score was -0.272.

The sequence TAAGACAGGTGAAGGTAACTCAGGTACGCAGTCG gave a PBM binding z-score of 0.588.

Turning to TGATATAGGTAAAGGTGAAAGTCGAACGATATGA, the PBM binding z-score came to 0.297.

In the case of ATCTCTAGGTAAAGATAGTTCACTGAATGCAAAT, the PBM binding z-score is 0.848.

For the sequence CCGTACGGGTCACGAGGTTATAGCACGACGAGCG, the PBM binding z-score is -0.215.

The sequence CCTACTGGGCCAAAGGTCATTCATTCCAATGCTC gave a PBM binding z-score of 2.49.

Sequence TGTCAAAGTTCAAAGGAAACGTAAGTATCCACAC returned a PBM binding z-score of 1.78.

Take CTCGAAAGGTCGGTTGAGGTGAGAATACGGATAA: the PBM binding z-score is 0.108.

With CCAGACAGGTGAAAGTTAACTCAGTCTGGTACGC, the PBM binding z-score was -0.35.

GATACAGGGTCAAGGCCAGACTACGCGTATTGAT registered a PBM binding z-score of 0.191.

CCAGACAGGTGAGAAGGTAACTGAGCCTCGATTA yielded a PBM binding z-score of 0.124.

ATCGAAAGATCGACGAGGTGAGTATACACCGTTT returned a PBM binding z-score of 0.0422.

Regarding CCTACTGGGCCATCAGGTCATTGACATCAACGTT, the PBM binding z-score was 0.415.

Consider GCGACTGGGGCAAAGCCGGTTACCATAAGGTTGG, for which the PBM binding z-score was -0.627.

With CCGACTGGGGCAGAACGGTTACCATACCATCCGG, the PBM binding z-score is -0.492.

In turn, ACTAGCAGGCCAAGTTTGGGTCACTCACACAAAG gave a PBM binding z-score of 0.229.

Consider GCGAGCAGGCCATTTGGGTCACTCAATGACGGGC, for which the PBM binding z-score stood at 0.189.

Consider AATACAGGGTCACTAGGCCAGAATAGGTACGAAT, for which the PBM binding z-score stood at 0.787.

With GCGACTGGGGCATCAGCAGTTTACCATAACTTAA, the PBM binding z-score worked out at 0.14.

With TCTGCTAGGTCAATGATGGTCAGCTAATCTGCTA, the PBM binding z-score is -0.71.

TCTAGTTGGTCACGGAGGTCACAGACGACGGGTA came in with a PBM binding z-score of 0.763.

Take CCTAGCGGGCCAATCTGGGTCACTCAAGGCTTGA: the PBM binding z-score was -0.579.

Sequence GCAACGAGGGCAAGTTGATAGCAGAGTTTGATGG came in with a PBM binding z-score of 0.464.

For the sequence ATATGTAGGTTAAGGGTAATTCAGGTTGGTTCGC, the PBM binding z-score turned out to be 1.44.

CAAACTAGGCCACGAAAGGTCAAAGTCGAATGAC gave a PBM binding z-score of 1.95.

CTCAAAAGGTCGTGCTCAGGTGAGTATACCAAAC registered a PBM binding z-score of 0.288.

In another test the test system is RARa:RXR (NR concentration 270 nM, RXRa partner concentration 90 nM). Described as above. Put shortly:
as §1
Consider GCGACTGGGGCATCAGCAGGTTACGATAACTTAA, for which the PBM binding z-score was found to be 0.42.

Regarding GATACAGGGTCAAGACCAGAGTACGCGTATTGAT, the PBM binding z-score was determined as 3.93.

Sequence TCTTGTAGATCAGCAGGTAAAGAAAGCTGGCCAA registered a PBM binding z-score of 0.111.

The sequence GGATCGAGGGCAAGTTGATAGCAGAGTTTGATGG returned a PBM binding z-score of 0.165.

Sequence ACTGACAGGTGAGTGAAGGTAACTCAGCTGGACG gave a PBM binding z-score of 0.381.

Turning to CGTCCAGGGTCAGAGAGGTCAGTGAATGCCGAGT, the PBM binding z-score is 5.52.

With TAGCCTAGGTCGTGCGGGCCAGTATAGTGTCGGC, the PBM binding z-score is -0.166.

TCTGCTAGGTCAGTAGGTCAGCTAACGAGCTGCC returned a PBM binding z-score of 2.58.

CGAACTATGTCAGAACAGGACAGTGAAGGATGAT: the PBM binding z-score amounted to 0.0752.

The sequence TGAATGAGGTTATAAGATCAGCGAACGTTGCAAA displayed a PBM binding z-score of 1.33.

The sequence GCTTACGGGTCAAAGATTATAGCATGAATAGAAT yielded a PBM binding z-score of 4.47.

Regarding AGAACGAGGGCAAGCTGAGTTGATAGCAGAGTAG, the PBM binding z-score is 0.426.

CGAACGAGGGCATGAGTGGATAGCAAATGCCGAT displayed a PBM binding z-score of 0.373.

CTCGCAAGGTCGTGCTCAGGTGAGTATACCAAAC showed a PBM binding z-score of 2.37.

Consider TAAGACAGGTGAAGGTAACTCAGGTACGCAGTCG, for which the PBM binding z-score was 0.526.

On to TGATATAGGTAAAGGTGAAAGTCGAACGATATGA, for which the PBM binding z-score worked out at 1.93.

Take ATCTCTAGGTAAAGATAGTTCACTGAATGCAAAT: the PBM binding z-score amounted to 1.12.

For CCGTACGGGTCACGAGGTTATAGCACGACGAGCG, the PBM binding z-score came out at 6.42.

CCTACTGGGCCAAAGGTCATTCATTCCAATGCTC returned a PBM binding z-score of 6.3.

For the sequence TGTCAAAGTTCAAAGGAAACGTAAGTATCCACAC, the PBM binding z-score came out at 3.21.

Sequence CTCGAAAGGTCGGTTGAGGTGAGAATACGGATAA displayed a PBM binding z-score of 2.11.

CCAGACAGGTGAAAGTTAACTCAGTCTGGTACGC showed a PBM binding z-score of 0.616.

Turning to GATACAGGGTCAAGGCCAGACTACGCGTATTGAT, the PBM binding z-score was 4.98.

As to CCAGACAGGTGAGAAGGTAACTGAGCCTCGATTA, the PBM binding z-score amounted to 0.14.

For ATCGAAAGATCGACGAGGTGAGTATACACCGTTT, the PBM binding z-score worked out at 0.105.

As to CCTACTGGGCCATCAGGTCATTGACATCAACGTT, the PBM binding z-score worked out at 2.15.

Regarding GCGACTGGGGCAAAGCCGGTTACCATAAGGTTGG, the PBM binding z-score was -0.45.

With CCGACTGGGGCAGAACGGTTACCATACCATCCGG, the PBM binding z-score is -0.872.

With ACTAGCAGGCCAAGTTTGGGTCACTCACACAAAG, the PBM binding z-score came out at 1.62.

As for GCGAGCAGGCCATTTGGGTCACTCAATGACGGGC, the PBM binding z-score was 0.937.

In the case of AATACAGGGTCACTAGGCCAGAATAGGTACGAAT, the PBM binding z-score stood at 4.21.

GCGACTGGGGCATCAGCAGTTTACCATAACTTAA yielded a PBM binding z-score of 0.0655.

For TCTGCTAGGTCAATGATGGTCAGCTAATCTGCTA, the PBM binding z-score stood at 1.46.

Sequence TCTAGTTGGTCACGGAGGTCACAGACGACGGGTA yielded a PBM binding z-score of 4.83.

CCTAGCGGGCCAATCTGGGTCACTCAAGGCTTGA yielded a PBM binding z-score of 1.49.

GCAACGAGGGCAAGTTGATAGCAGAGTTTGATGG registered a PBM binding z-score of 0.816.

Regarding ATATGTAGGTTAAGGGTAATTCAGGTTGGTTCGC, the PBM binding z-score worked out at 1.63.

For CAAACTAGGCCACGAAAGGTCAAAGTCGAATGAC, the PBM binding z-score turned out to be 6.

For CTCAAAAGGTCGTGCTCAGGTGAGTATACCAAAC, the PBM binding z-score was 4.2.
